High-throughput results as filed in PubChem.
An excerpt weighted towards active compounds, which were near 2.2% of everything screened.
CHO-K1 Ca ag: counter-screen for M1 agonists: effect in parental CHO-K1 cells | Fluo-8 calcium fluorescence; scaled to maximal ATP response, vehicle zero | activation, % at 3 µM | 360,000 tested, 0.48% active | AID 602248, 2012; in the data active = activation above about 15%;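 also: untransfected CHO-K1 host cells lacking M1 receptor as counterscreen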
TMEM16A inh: TMEM16A chloride channel inhibitors, primary screen, cell-based, HTS. Anoctamin-1 (Mus musculus), Q8BHY3. HEK293 TMEM16A/YFP iodide influx fluorescence, ionomycin. normalized B-score (activity score, 25-100; higher = stronger inhibition) at 10 µM. 310,000 tested, 1.2% active. AID 588511, 2011;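 active = ratio plate-corrected score three or more library SD toward inhibition, starting fluorescence score within five deviations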;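 also: score derived from kinetic fluorescence span divided by baseline fluorescence per well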
NTR1 ag: agonists of human NTR1, primary screen, imaging, U2OS cells, beta-arrestin-GFP, high content. NTR1-U2OS beta-arrestin-GFP spot imaging, agonist mode. activation, % at 20 µM. 330,000 tested, 0.17% active. AID 493036, 2011;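 active = activation at or above 40% of the spot to cytoplasm intensity ratio, with at least 20 cells analyzed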
Target sequence (P30989 whole entry, looked up): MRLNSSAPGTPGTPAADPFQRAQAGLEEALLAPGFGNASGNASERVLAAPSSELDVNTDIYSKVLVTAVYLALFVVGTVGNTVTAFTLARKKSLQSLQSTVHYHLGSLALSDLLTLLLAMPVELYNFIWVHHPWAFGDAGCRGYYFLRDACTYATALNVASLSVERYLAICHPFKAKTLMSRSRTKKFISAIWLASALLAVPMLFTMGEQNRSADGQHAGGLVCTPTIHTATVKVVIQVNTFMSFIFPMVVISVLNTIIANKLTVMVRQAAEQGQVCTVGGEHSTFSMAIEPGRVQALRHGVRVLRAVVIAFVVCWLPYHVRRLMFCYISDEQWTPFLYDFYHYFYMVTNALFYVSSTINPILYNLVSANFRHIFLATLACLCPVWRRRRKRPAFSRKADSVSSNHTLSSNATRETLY
TMEM16A act: TMEM16A chloride channel activators or potentiators, primary screen, cell-based, HTS; Anoctamin-1 (Mus musculus), Q8BHY3; HEK293 TMEM16A/YFP-H148Q/I152L, iodide quench fluorescence; active compounds read low; B-score at 10 µM; 340,000 tested, 0.3% active; AID 623877, 2012;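 active = fluorescence-ratio B-score plate-corrected deviation score at least 3 library SD below zero, with starting fluorescence score within 5 deviations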;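 also: channel opened by trigger with iodide after compound preincubation; score built on the fluorescence ratio of max minus min over baseline; more negative score means more quench and so TMEM16A activation or potentiation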
CHO-K1 Ca PAM: nonselective calcium activators in parental CHO-K1 cells, primary screen, counter-screen for M1 PAM project, cell-based, Fluo-8 calcium fluorescence, full deck, 1536-well. activation, % at 3 µM. ATP EC20; 0% at ATP EC20, 100% at ATP max. AID 602247, 2012. 360,000 tested, 0.02% active;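 active = activation above the run cutoff, the mean activation of all test compounds plus 3 SD, cut at about 40% in these data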;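 also: peak over basal fluorescence ratio in a 140 s read after ATP addition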
CHO-K1 Ca antag: nonselective inhibitor or artifact in parental CHO-K1 cells; inhibition, % at 3 µM; 360,000 tested, 0.6% active; ATP-induced calcium, Fluo-8 fluorescence;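 active = inhibition above a per-plate cutoff, the plate's mean sample inhibition plus 3 SD, cut at about 24% in these data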
Numbers stand for hits; n = inactive; x = no result shown; ! = a repeat was not active.

SMILES	CHO-K1 Ca ag	TMEM16A inh	NTR1 ag	TMEM16A act	CHO-K1 Ca PAM	CHO-K1 Ca antag
COC(=O)c1ccc2nc(C3CCCCC3)c(Cc3ccccc3)n2c1	n	x	x	x	n	n
Cc1onc(-c2ccccc2)c1C(=O)Nc1ccc2c(c1)OCCO2	n	n	n	n	n	n
O=C(CCN1C(=O)/C(=C/c2ccccc2F)SC1=S)NCCc1ccc(O)cc1	15.9	n	n	n	n	n
CCc1nc2ccc(C(=O)NCCCN3CCCC3=O)cn2c1N(CC)CCOC	n	x	x	x	n	n
CCc1cccc(C)c1NC(=O)CCCSc1nc2ccccc2s1	n	n	n	n	n	n
Cn1c(CCN2CCOCC2)nc2cc(NC(=O)COc3ccccc3)ccc21	n	n	n	n	n	25.7
O=C1c2cccc3c(O)ccc(c23)C(=O)N1Cc1ccccc1	149.2	n	n	n	n	60.3
COc1cccc(-c2cc(C(=O)N3CCN(c4ncccn4)CC3)c3ccccc3n2)c1	n	n	n	n	n	33.7
O=[N+]([O-])c1ccc(NC(=S)N2CCc3ccccc32)cc1	n	100	n	n	n	n
CCSc1nsc(NC(=O)Nc2ccccc2Cl)n1	n	x	x	n	n	27.9
CC(C)COC(=O)N1CCCCC1c1cc(C(=O)NCc2ccc(F)cc2)no1 (stereo unspecified)	n	x	x	x	n	n
O=c1oc2c3c4c(cc2c(C(F)(F)F)c1CCN1CCOCC1)CCCN4CCC3	25.7	n	n	n	n	n
COc1ccc(-n2c(=O)c(CCC(=O)N(C)Cc3ccccc3C)nc3ccccc32)cc1	n	n	n	n	n	n
CC(C)CNC(=O)/C=C/C=C/CCCC/C=C/c1ccc2c(c1)OCO2	n	x	n	n	n	n
Cc1cccc(NS(=O)(=O)c2ccc(C3CCCCC3)cc2)c1	n	25	n	n	n	n
Clc1ccc(CSc2ncnc3c2ncn3C2CCCCO2)cc1 (stereo unspecified)	n	x	x	n	n	n
Cc1ccccc1CSc1nnc(-c2ccncc2)o1	24.2	n	n	n	n	n
COc1ccc(NS(=O)(=O)c2ccc3c(c2)N(C(C)=O)CCS3)cc1	17	n	n	n	n	n
CCCCCc1c(-c2ccc(Br)cc2)ncn1CCc1ccccc1OC	n	x	x	x	n	n
Cc1cc(C)cc(-n2ncc3c2CCCC3NC(=O)c2cc(C)n(C)n2)c1 (stereo unspecified)	n	n	n	n	n	n
COc1cccc(OC)c1C(=O)Nc1ccc2c(c1)Cc1ccccc1-2	n	n	n	n	n	n
C=C[C@H]1CN2CC[C@H]1C[C@@H]2[C@@H](O)c1ccnc2ccc(OC)cc12	n	n	n	n	n	24.9!
O=C(NNc1ncnc2sccc12)c1ccc(Cl)cc1	n	n	n	n	n	n
CCOc1ccc(NC(=S)NCc2ccco2)cc1	16.7	n	n	n	n	n
O=C(c1ccccc1)c1sc(N2CCCCCC2)nc1-c1ccccc1	n	n	n	n	n	n
SMILES	CHO-K1 Ca ag	TMEM16A inh	NTR1 ag	TMEM16A act	CHO-K1 Ca PAM	CHO-K1 Ca antag
Cc1cccc(NC(=O)c2cccc(NS(=O)(=O)c3ccc(Cl)cc3)c2)c1	n	100	n	n	n	n
CN(C)C=Nc1nonc1-c1ccccc1	n	n	n	n	n	n
OCCN1CCN(c2ncnc3c2ncn3[C@H]2CN(Cc3cccnc3)C[C@@H](CO)O2)CC1	n	x	x	x	n	26.9
C#CCOc1ccc(CNC[C@H]2O[C@@H](n3ccc(=O)[nH]c3=O)[C@H](O)[C@@H]2O)cc1	n	x	x	x	n	n
COc1ccccc1CNc1ccc([N+](=O)[O-])cc1C	n	25	n	n	n	n
O=C(Nc1ccccc1F)c1ccc(CN2CCc3ccccc3C2)cc1	n	n	n	n	n	n
O=C(NCc1ccccc1)C12CC3CC(CC(C3)C1)C2	n	n	n	n	n	n
Cc1ccc(S(=O)(=O)N(CC(=O)N2CCOCC2)c2ccccc2F)cc1	n	n	n	n	n	n
O=C(C/C=N\OCc1ccc([N+](=O)[O-])cc1)Nc1ccc(F)cc1F	29.4	n	n	n	n	n
CCC(c1nnnn1Cc1cccs1)N1CCN(c2nc3ccccc3s2)CC1 (stereo unspecified)	n	n	n	n	n	48
COc1ccccc1N1CCN(C(=O)CSc2nc3ccccc3[nH]2)CC1	n	25	n	n	n	n
Cn1cc(S(=O)(=O)N2CCc3ccccc32)cc1C(=O)NC(C)(C)C	n	n	n	n	n	26.0
CC(=O)c1ccc(OCc2cc(C(=O)N3CCCCC3c3cccnc3)no2)cc1 (stereo unspecified)	16	n	n	n	n	n
Cc1c(C(=O)OCC(=O)NCCN2C(=O)CSC2=O)cccc1[N+](=O)[O-]	n	x	n	n	n	29.8
CCc1nc2c(OCCC3CCCCC3)cccn2c1N(C)C(=O)C(C)C	n	x	x	x	n	n
CC(C)CC(=O)NC(NC(=S)Nc1ccccc1)C(Cl)(Cl)Cl (stereo unspecified)	n	n	n	n	n	n
CCc1cccc(C)c1NC(=O)C1CC(=O)N(C2CCCC2)C1 (stereo unspecified)	n	x	n	n	n	n
CC(C)(C)OC(=O)NCCc1nnc(SCC(=O)Nc2cccc(Cl)c2)o1	n	n	n	n	n	n
O=C(Nc1ccc(Cl)c([N+](=O)[O-])c1)C(Sc1ccccc1)c1ccccc1 (stereo unspecified)	n	100	n	n	n	n
Cc1ccc(S(=O)(=O)C(C#N)c2nc3ccccc3nc2N2CC(C)OC(C)C2)cc1C (stereo unspecified)	n	100	n	n	n	n
CNS(=O)(=O)c1ccc(CNC[C@H]2O[C@@H](n3ccc(N)nc3=O)[C@H](O)[C@@H]2O)cc1	n	x	x	x	n	n
CCc1ccc(NC(=O)Cn2cnc3c(=O)n(C)c(=O)n(C)c32)cc1	n	n	n	n	n	n
CCc1nc2c(OCc3c(C)noc3C)cccn2c1N(C=O)Cc1ccc(OC)cc1	n	x	x	x	41	n
CCOc1cc(C(=S)N2CCCCC2)ccc1OS(=O)(=O)c1ccc(Br)cc1	n	n	n	n	n	n
CCNC(=O)Nc1cc(S(=O)(=O)Nc2ccc(OC)cc2)ccc1N1CCOCC1	n	x	n	n	n	28
O=C(O)c1cccc(NS(=O)(=O)c2ccc(C3CCCCC3)cc2)c1	n	n	n	n	n	n
CCC1=NN(C(=O)COc2ccccc2)C(O)(c2ccc(Br)cc2)C1 (stereo unspecified)	21.5	n	n	n	n	n
COc1ccc(NS(=O)(=O)c2cccc(NC(=O)c3ccc(Cl)nc3)c2)cc1	n	n	n	n	n	42.7
